# Measurements as given in PubChem BioAssay (NCI).
# This is part of a sample that, as a whole, favours compounds with a hit. Of some 83,000 tested, about 20% had one in any assay.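 Cells were grown in 96-well plates and exposed to the test compound at a single concentration for 48 hours; results are reported as percent growth, with values below 10 considered active.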 Unmarked numbers belong to inactive results. Calls of active or inactive are those of the source.
# Legend:
# Experiment in all cases: NCI-60 one-dose screen, 48 h (100 = growth as untreated, 0 = no growth, -100 = all killed)
# OVCAR-8 ovarian = conditions: 10 µM unless noted
# OVCAR-5 ovarian = conditions: 10 µM unless noted
# OVCAR-4 ovarian = conditions: 10 µM unless noted
# SK-OV-3 ovarian = conditions: 10 µM unless noted
# IGROV1 ovarian = conditions: 10 µM unless noted
# OVCAR-3 ovarian = conditions: 10 µM unless noted
# HS 578T breast = conditions: 10 µM unless noted
# NCI/ADR-RES ovarian = conditions: 10 µM unless noted
# T-47D breast = conditions: 10 µM unless noted
# BT-549 breast = conditions: 10 µM unless noted
# MDA-MB-435 melanoma = conditions: 10 µM unless noted
# SW-620 colon = conditions: 10 µM unless noted
# MCF7 breast = conditions: 10 µM
# HCT-116 colon = conditions: 10 µM unless noted
# HCC-2998 colon = conditions: 10 µM unless noted
# KM12 colon = conditions: 10 µM unless noted
# RPMI-8226 leukemia = conditions: 10 µM unless noted
Structure (SMILES),growth (OVCAR-8 ovarian),growth (OVCAR-5 ovarian),growth (OVCAR-4 ovarian),growth (SK-OV-3 ovarian),growth (IGROV1 ovarian),growth (OVCAR-3 ovarian),growth (HS 578T breast),growth (NCI/ADR-RES ovarian),growth (T-47D breast),growth (BT-549 breast),growth (MDA-MB-435 melanoma),growth (SW-620 colon),growth (MCF7 breast),growth (HCT-116 colon),growth (HCC-2998 colon),growth (KM12 colon),growth (RPMI-8226 leukemia)
CCOC(=O)C(CC(=O)O)=C(C(=O)OCC)C(=O)OCC,99.9%,109%,90.2%,110%,111%,111%,107%,112%,100%,122%,103%,105%,92%,99.8%,104%,–,–
O=C(Nc1ccc(Cl)cc1)c1cc2ccccc2cc1OP(=O)(O)O,27.9%,69.1%,25%,19%,-1.26% (active),10.7%,32.9%,16.6%,25.4%,11.7%,15.8%,42.3%,54%,10.8%,47.9%,56.2%,–
CCCc1c(C)c2sc(=O)[nH]c2[nH]c1=O,104%,103%,100%,104%,112%,113%,103%,105%,102%,–,112%,102%,97.6%,106%,106%,105%,–
CN(C)CCNc1cc(-c2ccccc2)nc2ccccc12,-34.4% (active),-39.7% (active),-25% (active),36.4%,-64% (active),-92.5% (active),11.1%,-1.85% (active),-5.18% (active),-77.8% (active),-55.1% (active),-79.8% (active),-24.6% (active),-71.4% (active),-81.4% (active),-23.8% (active),–
COc1ccc(C2C3=C(COC3=O)N(CCO)c3cc4c(cc32)CCC4)cc1 (centres undefined),58.4%,96.2%,75.9%,57.3%,51.8%,0.832% (active),69.7%,65.3%,31.5%,38.4%,0.306% (active),31.5%,–,33.5%,61.1%,21.2%,–
COc1ccc(-c2nocc2-c2cccs2)cc1,110%,88.9%,99%,105%,102%,108%,91.1%,110%,–,105%,101%,99.4%,97.3%,103%,118%,–,–
O=C(O)c1cn(C2CC2)c2cc(N3CCN(C(=O)C[n+]4ccccc4)CC3)c(F)cc2c1=O,105%,104%,89.4%,110%,109%,107%,99.3%,105%,94.2%,102%,99.9%,105%,101%,99.3%,–,103%,–
COC(=O)[C@H]1CCCN1C(=O)[C@H]1CCCN1C(=O)[C@H](Cc1c[nH]c2ccccc12)NC(=S)Nc1cc(C(F)(F)F)cc(C(F)(F)F)c1,68.5%,71.1%,62%,85.2%,44.6%,63.7%,44.8%,93.2%,56.5%,97.4%,45.4%,70.4%,32.5%,41%,16.1%,–,–
O=C(Nc1ccccc1O)c1ccc(-c2ccc(Cl)cc2Cl)o1,–,99.2%,–,94.5%,88.3%,85.6%,93.8%,90.3%,77.2%,91.7%,96.9%,101%,87.5%,68.7%,96.5%,–,74.1%
O=C(NC1C(O)OC(CO)C(O)C1O)NS(=O)(=O)c1ccc(Cl)cc1 (centres undefined),102%,99.7%,105%,105%,107%,112%,98.7%,105%,91.3%,–,100%,100%,98.2%,96.9%,115%,104%,–
Clc1ccc(-c2nnc(COc3ccc(C4=NNC(c5ccco5)C4)cc3)o2)cc1 (centres undefined),96.6%,95%,77%,98.2%,85.4%,91.3%,95.7%,72.6%,25.7%,81.6%,93.1%,94.5%,17.3%,86.1%,82.3%,70.9%,–
O=C(Nc1ccc(Br)cc1F)c1cc(F)ccc1O,8.95% (active),25.3%,12.4%,1.4% (active),19.2%,9.86% (active),1.14% (active),9.89% (active),-3.86% (active),–,-1.29% (active),10.2%,3.43% (active),2.34% (active),17.8%,0.627% (active),–
Nc1no[n+]([O-])c1-c1nnc2c(n1)-c1ccccc1C2=O,65.7%,83.9%,-97.5% (active),111%,82.6%,-20.2% (active),89%,72.1%,61%,80.8%,18.8%,29.9%,-48.9% (active),1.78% (active),–,73.1%,–
S=C1NC2(c3ccccc3)CCC(=S)N2c2ccccc21 (centres undefined),–,103%,105%,–,106%,119%,101%,109%,106%,107%,101%,108%,108%,103%,127%,108%,103%
COc1ccc2sc(N(Cc3cccnc3)C(=O)c3ccc(C#N)cc3)nc2c1,80.7%,96.7%,105%,106%,98.1%,92.2%,85.1%,85.4%,78.3%,92.1%,66.5%,90.6%,87%,58.2%,82.6%,75.8%,–
CCOC(=O)c1sc(-c2ccc(OS(=O)(=O)c3cccs3)c(C=O)c2)nc1C,-5.05% (active),33.1%,4.5% (active),123%,-36.2% (active),-9.03% (active),11.2%,-2.63% (active),19.1%,-7.24% (active),-15.1% (active),8.51% (active),-21.7% (active),2.95% (active),46.4%,0.602% (active),–
O=c1c2cc(F)cc(Cl)c2sc2c(Cl)nc3ccccc3c12,102%,95.5%,98.7%,95%,74.8%,108%,88.4%,98.3%,91.8%,–,110%,97.7%,77.1%,104%,104%,101%,–
CC(=S)NC(=O)C(=O)/C=C1/NC(=O)C(=O)S1,106%,107%,106%,122%,109%,122%,107%,103%,107%,106%,106%,106%,104%,114%,108%,107%,–
COc1ccc(-c2nnc(COc3ccc(C(=O)/C=C/c4ccco4)cc3)o2)cc1,73.9%,97.7%,67.9%,92.8%,87.6%,64.1%,92.6%,89.2%,80.6%,79.2%,10.9%,31%,19.6%,-10.2% (active),98.2%,18.2%,–
O=C(/C=C/c1ccc(C(F)(F)F)cc1)c1ccc(Nc2nc(NCCO)nc(Nc3ccc(Cl)cc3)n2)cc1,–,97.3%,42.2%,–,–,27.1%,72.4%,78.7%,24.2%,–,47.7%,0.404% (active),-43.1% (active),-85.6% (active),-30.2% (active),-51.2% (active),6.67% (active)
COc1ccc(Cn2c(Br)c3c(c2-c2cc(OC)c(OC)c(OC)c2)CCc2sc(NC(C)=O)nc2-3)cc1,60.4%,96.8%,49.8%,35.5%,6.54% (active),-14.4% (active),24.6%,27.1%,37.2%,74.2%,-57% (active),20.5%,16.3%,40.7%,70.2%,30.4%,–
